KB-3-1 tox = KB-3-1 parental cell cytotoxicity; KB-3-1 viability, CellTiter-Glo ATP luminescence, 72 h; 1.4% of 400,000 active; Potency, µM (doses to about 46.1 µM), actives largely listed as cytotoxic; also: % is scaled to controls: 0 for no effect and ±100 for the full control effect; nearly all actives have a fitted effect of over 60% in size
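Cytotoxicity in the drug-sensitive parental line KB-3-1 was scored as loss of CellTiter-Glo luminescence following 72 h incubation with compound. Values come from curve fitting of normalized concentration-response data.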
HepG2 tox = kills HepG2 cells in TGF-b inhibitor counter-screen. HepG2 CAGA-GFP viability, ATP luminescence, 18 h. Potency, µM (series often up to 46.1 µM), inactives show at the top dose activity change, negative = cytotoxicity, hits mostly cytotoxic. 0.76% of 410,000 active
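CellTiter-Glo luminescence gave cytotoxicity after 18 hours at 37 degrees C. The cells were HepG2 CAGA-GFP in 1% FBS DMEM, stimulated with 500 pg/mL TGF-beta after compound addition. %Activity was normalised to no-cell wells (complete cell-killing) and DMSO (no toxicity), and curves were fitted and classified.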
TGFb SMAD3 inh = inhibitors of TGF-b signaling; Potency, µM (highest dose often 46.1 µM), for inactives: top-dose activity, negative = inhibition, usual class: inhibitors; HepG2 CAGA-GFP TGF-b/SMAD3 reporter, GFP fluorescence, 18 h; TGF-beta stimulated, 500 pg/mL final; 1.2% of 410,000 active; AID 588855; also: % is scaled to controls: 0 for no effect and ±100 for the full control effect; nearly all actives have a fitted effect of over 65% in size
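HEPG2 CAGA-GFP reporter cells (1000/well, DMEM with 1% FBS) received compounds, then recombinant TGF-beta at 500 pg/mL final for 18 hours at 37 degrees C. Per-cell GFP summed per well was normalised to unstimulated and stimulated DMSO controls before curve fitting.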
KB-V1 cytotox = kills drug-selected multidrug resistant KB-V1 cells | KB-V1 MDR cells viability, CellTiter-Glo, 72 h | 3.4% of 400,000 active | Potency, µM (highest dose often 46.1 µM), most hits filed as cytotoxic | AID 1347076; also: % is scaled to controls: 0 for no effect and ±100 for the full control effect; nearly all actives have a fitted effect of over 60% in size
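In this primary screen, KB-V1 cells overexpressing P-gp are incubated with library compounds (lowest to highest concentration) for 72 h at 37 degrees C before a luminescent ATP viability read.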
HT1080NT lethal = kills 2HG-producing HT-1080-NT fibrosarcoma cells; 1.6% of 360,000 active; HT-1080-NT fibrosarcoma viability, CellTiter-Glo ATP luminescence, 48 h; Potency, µM (series often up to 46.1 µM), inactives show at the highest dose activity, negative = less viability, actives largely listed as cytotoxic; AID 686970;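 also: NT is the 2HG producing partner of a matched IDH1 knockdown line; 0% = DMSO-treated cells and -100% = media-only wells without cells; nearly all actives have a fitted effect of over 55% in size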
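Viability by CellTiter-Glo luminescence after 48 h compound exposure at 37C of HT-1080-NT cells (750/well, RPMI, 5% FBS). % activity scaled between DMSO wells and medium-only wells, then curve-fitted and categorized by curve class.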
HT1080 IDH1KD tx = HT-1080 IDH1 knockdown cell toxicity (counter line). HT-1080 IDH1 knockdown viability, ATP luminescence, 48 h. Potency, µM (doses to about 46.1 µM), without a hit: at the highest dose activity, negative = toxicity, most hits filed as cytotoxic. 2% of 360,000 active. AID 686971;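 also: 0% = DMSO wells and -100% = cell-free medium wells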
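% activity derives from luminescence (CellTiter-Glo), normalised to DMSO and no-cell wells. HT-1080-IDH1KD cells, 750/well, had 48 h compound exposure at 37 °C.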
An asterisk follows results filed as active; i = inactive; ? = inconclusive; nt = no result shown. Most compounds without a hit are left out; they make up all but 6.6% or so of the library. Calls follow the shape of the dose curve; as a rule, active = well fitted curve in the direction sought with a large enough effect; inconclusive = small, poorly fitted or top-dose-only effect, or another doubt; inactive = no such curve, though single readings can be large; an effect the other way counts as inactive or inconclusive. Potency is read from the fitted curve at half-maximal effect.

SMILES | KB-3-1 tox | HepG2 tox | TGFb SMAD3 inh | KB-V1 cytotox | HT1080NT lethal | HT1080 IDH1KD tx
CNC(=O)c1nnsc1S(=O)(=O)c1ccc(Cl)cc1 | ? | 17.8µM* | 11.2µM* | i | ? | 2.91µM*
CC1(Cc2cc(Cl)ccc2C(F)(F)F)C(=O)Nc2cc(F)ccc21 (stereo not given) | i | -84.7% | ? | ? | ? | ?
COc1ccc(CNC(=O)c2cc3c(=O)n(Cc4ccc(OC)cc4)ccc3nc2C)cc1 | 2.59µM* | -26.2% | ? | i | nt | nt
CC(=O)Oc1ccc(C(=O)Nc2cccc(C(=O)c3ccc(C)c(C)c3)c2)cc1 | 16.4µM* | -26.9% | ? | 9.2µM* | -4.9% | ?
Cc1ccc(NC(=O)CSc2nc3ccccc3c(=O)n2CCCC(=O)N2CCCC2)cc1 | 6.31µM* | -3.4% | ? | ? | -8.0% | -8.4%
O=S(=O)(c1ccc(OC(F)(F)F)cc1)N1CCC(c2nc3ccccc3s2)CC1 | nt | -11.2% | -21.4% | nt | nt | nt
Cc1noc(C)c1CSc1nc2ccccc2nc1NS(=O)(=O)c1ccc(Cl)cc1 | ? | -45.9% | 7.94µM* | ? | ? | ?
O=C(N/N=C/c1ccc([N+](=O)[O-])cc1)c1cc(C2CC2)nc2ccccc12 | ? | -72.4% | -20.0% | i | 25.9µM* | 23.1µM*
O=C(CN(c1ccc(Cl)c(C(F)(F)F)c1)S(=O)(=O)c1ccccc1)Nc1cccnc1 | i | -14.5% | 11.2µM* | i | nt | nt
CCN(c1ccccc1)S(=O)(=O)c1cc(C(=O)Nc2ccc(F)c(F)c2)ccc1F | i | -29.9% | 11.2µM* | i | 14.6µM* | ?
Cc1ccc(C)c(NC(=O)C(=O)NCCc2csc(-c3ccc(C(F)(F)F)cc3)n2)c1 | nt | 3.8% | 0.0% | nt | nt | nt
COc1ccc(NC(=O)c2c(C)oc3ccc(O)c(CN4CCCC(C)C4)c23)cc1Cl (stereo not given) | nt | 11.2µM* | nt | nt | nt | nt
COC(=O)c1sc(NC(=O)C(C)C)c(C(=O)OC)c1C | i | 3.5% | 7.8% | i | 18.8% | 18.7%
COc1ccc(CCNC(=O)c2ccc(CN3CCC(Cc4ccccc4)CC3)cc2)cc1OC | i | -22.6% | -4.2% | 3.66µM* | -18.6% | -7.9%
CCn1cc2nc(SCc3ccccc3Cl)n(Cc3ccc(OC)cc3)c(=O)c2n1 | i | 0.3% | -12.3% | i | nt | nt
CCN(CC(=O)Nc1c(Cl)cccc1Cl)C(=O)C1CCN(c2ncnc3sc(C)c(C)c23)CC1 | i | 3.5% | ? | i | 4.4% | -0.3%
c1ccc(COc2cccc(-c3cc4nc(NCCOc5ccccc5)ccn4n3)c2)cc1 | i | -28.9% | ? | i | ? | ?
Cn1c(=O)n(Cc2ccccc2)c(=O)c2c1nc1n2CCCN1CCc1ccccc1 | i | -30.8% | 4.9% | 2.31µM* | -12.8% | -26.7%
C[C@@H]1CN([C@H](C)CO)S(=O)(=O)c2ccc(Br)cc2O[C@H]1CN(C)S(C)(=O)=O | i | -6.0% | 12.5% | i | 10.2% | 12.5%
O=C(/C(=C/c1ccc(Cl)cc1)c1nc2ccccc2[nH]1)c1ccccc1 | 5.17µM* | 2.51µM* | 5.01µM* | ? | 2.91µM* | 4.11µM*
CCCCN(C)S(=O)(=O)c1cc(-c2cc(C)no2)ccc1C | i | -35.1% | 0.0% | i | nt | nt
CCOc1ccc(NS(=O)(=O)c2ccc(C(=O)N3CCCCCC3)cc2)cc1 | i | -16.2% | -15.9% | ? | -10.7% | -21.9%
CC1(C)CC(=O)c2c(O)c(-c3ccccc3)c(=O)n(-c3ccccc3)c2C1 | i | -2.2% | 6.8% | 13µM* | 4.1% | 1.8%
Cc1ccc(C)n1-c1c(C(=O)NCC(C)c2ccccc2)sc2ncccc12 (stereo not given) | ? | -39.0% | 11.2µM* | i | nt | nt
CC1(C(=O)NS(=O)(=O)c2cccs2)CCN1C(=O)Cc1ccccc1 (stereo not given) | i | 2.0% | 25.2% | i | -0.8% | 2.7%
SMILES | KB-3-1 tox | HepG2 tox | TGFb SMAD3 inh | KB-V1 cytotox | HT1080NT lethal | HT1080 IDH1KD tx
Cn1c2ccccc2c(=O)c2c(=O)n(Cc3ccco3)c(-c3ccc(F)cc3)nc21 | i | 20µM* | -12.9% | i | -28.6% | ?
COc1ccc(CCNC(=O)Cn2ncc3c(C)n(Cc4ccccc4F)c(C)c3c2=O)cc1OC | i | 4.2% | 14.8% | i | nt | nt
COc1ccccc1-n1c(SCc2cc(=O)oc3cc(O)ccc23)nc2ccccc2c1=O | ? | 0.0% | ? | 18.4µM* | -6.5% | -4.3%
O=C(c1ccccc1)c1ccc(C(=O)N2CCOCC2)cc1 | i | 4.9% | 24.4% | i | 14.1% | 13.8%
Cc1ccc(NS(=O)(=O)c2ccc3[nH]c4c(c3c2)CCCCCC4)cc1Cl | i | 12.6µM* | 11.2µM* | i | nt | nt
C=CCCC(=O)Nc1nc(C)c(-c2csc(Nc3cc(OC)ccc3OC)n2)s1 | ? | 0.4% | ? | i | 7.31µM* | 7.31µM*
COc1ccc(C2C(C#N)=C(N)Oc3c2ccc2cccnc32)cc1OC (stereo not given) | 2.59µM* | -20.2% | -19.4% | i | ? | 0.651µM*
CCOC(=O)c1nc(NCc2ccc(Cl)cc2)c2c(C)noc2n1 | i | -4.2% | -13.8% | i | nt | nt
CCN(Cc1nc(-c2ccc(OC)c(OC)c2)no1)S(=O)(=O)c1ccc(OC)cc1 | i | -32.4% | -2.4% | ? | nt | nt
CCOC(=O)c1sc2nc(CC(=O)OC)nc(NCCN3CCOCC3)c2c1C | ? | 3.4% | -4.4% | 3.66µM* | 9.7% | 1.2%
CCOC(=O)c1ccc(NC2=CC(c3ccc(F)cc3)N(c3ccc(C(=O)OCC)cc3)C2=O)cc1 (stereo not given) | i | -7.7% | -3.4% | i | nt | nt
c1ccc(COc2cccc(-c3cc4nc(NCCCn5ccnc5)ccn4n3)c2)cc1 | i | -43.2% | ? | i | 16.4µM* | 23.1µM*
Cc1cc(C(=O)N/N=C/c2ccc(N(C)C)cc2)c2ccccc2n1 | 9.2µM* | -1.6% | -10.2% | ? | 3.66µM* | 3.26µM*
Clc1ccc(Cn2c(-c3cccnc3Cl)nc3ccccc32)c(Cl)c1 | ? | -18.6% | -4.1% | 23.1µM* | ? | ?
CC(=O)Nc1ccc(N2CCN(C(=O)c3cccs3)CC2)cc1 | i | -0.6% | -0.7% | i | 19.1% | 14.5%
